Of roughly 7,900 targets only a part is listed; those with a hit were picked by preference. About 0.6% of all pairs of compound and target were hits.
Assays:
Assay in all cases: log2 fold change, soluble protein after heating vs DMSO (PISA); higher = thermal stabilisation; K562 cells, 10 uM, 30 min; active = over 0.2 and 3.5 SD of the protein, either way, in both replicates (recomputed)
[1] = compound: C1=CC=C(C=C1)[C@H](COC2=CC3=C(C=C2)NC(=O)N3)NC(=O)C4=CC=CN(C4=O)CC5=CC(=C(C=C5)F)F
Procedure, shortened: (§1)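 K562 cells at 2×10^6 cells/mL were given 10 μM compound for 30 min. Aliquots then went through 3 min of heating across 48°C-58°C, were pooled, and were extracted in PBS with 0.5% NP-40 at 4°C, and the supernatant after 21,000xg for 90 min was quantified by TMTpro 16plex LC-MS/MS with channel sums equalised. Thermal stability relative to control samples, from duplicates, is given as log2 fold change.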

[2] = compound: CC1=C(SC2=C1C(=N[C@H](C3=NN=C(N32)C)CC(=O)N)C4=CC=C(C=C4)Cl)C
Procedure, shortened: as §1

[3] = compound: CC1=C2C(=CC=C1)N=C(N(C2=O)C3=CC=CC=C3C)CN4C=NC5=C(N=CN=C54)N
Procedure, shortened: as §1

[4] = compound: Cc1sc2c(c1C)C(c1ccc(Cl)cc1)=N[C@@H](CC(=O)OC(C)(C)C)c1nnc(C)n1-2
Procedure, shortened: as §1

[5] = compound: c1ccc([C@@H]2C[C@H]2NC2CCNCC2)cc1
Procedure, shortened: as §1

Measured: log2 fold change

POLR2C (UniProt P19387)
inactive: [1] -0.091 | [2] 0.125 | [3] -0.023 | [4] 0.155 | [5] -0.092

PRKCG (UniProt P05129)
inactive: [1] -0.216 | [2] -0.025 | [3] 0.033 | [4] -0.017 | [5] 0.077

PTP4A1 (UniProt Q93096)
Sequence of UniProt Q93096 (Q93096 whole entry, looked up): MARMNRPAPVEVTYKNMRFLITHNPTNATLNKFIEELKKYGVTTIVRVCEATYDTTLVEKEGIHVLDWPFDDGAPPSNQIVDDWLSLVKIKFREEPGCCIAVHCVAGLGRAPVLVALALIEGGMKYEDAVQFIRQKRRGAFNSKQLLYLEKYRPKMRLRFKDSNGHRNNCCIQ
inactive: [1] -0.002 | [2] 0.109 | [3] 0.037 | [4] 0.001 | [5] -0.031

POLR3D (UniProt P05423)
Sequence of UniProt P05423 (P05423 whole entry, looked up): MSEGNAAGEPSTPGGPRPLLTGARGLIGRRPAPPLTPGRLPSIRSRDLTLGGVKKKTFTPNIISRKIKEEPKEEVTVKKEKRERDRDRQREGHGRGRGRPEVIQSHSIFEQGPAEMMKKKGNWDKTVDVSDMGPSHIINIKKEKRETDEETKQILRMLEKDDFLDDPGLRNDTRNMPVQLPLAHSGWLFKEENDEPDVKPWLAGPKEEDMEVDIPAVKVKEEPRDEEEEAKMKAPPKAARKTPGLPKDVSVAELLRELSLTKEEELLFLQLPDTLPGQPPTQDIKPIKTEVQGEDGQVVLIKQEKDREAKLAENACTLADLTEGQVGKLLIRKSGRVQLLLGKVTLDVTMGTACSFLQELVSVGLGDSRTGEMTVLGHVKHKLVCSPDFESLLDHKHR
inactive: [1] 0.008 | [2] -0.072 | [3] -0.013 | [4] 0.056 | [5] 0.096

PKM isoform 2 (UniProt P14618)
Sequence of UniProt P14618 (P14618 whole entry, looked up): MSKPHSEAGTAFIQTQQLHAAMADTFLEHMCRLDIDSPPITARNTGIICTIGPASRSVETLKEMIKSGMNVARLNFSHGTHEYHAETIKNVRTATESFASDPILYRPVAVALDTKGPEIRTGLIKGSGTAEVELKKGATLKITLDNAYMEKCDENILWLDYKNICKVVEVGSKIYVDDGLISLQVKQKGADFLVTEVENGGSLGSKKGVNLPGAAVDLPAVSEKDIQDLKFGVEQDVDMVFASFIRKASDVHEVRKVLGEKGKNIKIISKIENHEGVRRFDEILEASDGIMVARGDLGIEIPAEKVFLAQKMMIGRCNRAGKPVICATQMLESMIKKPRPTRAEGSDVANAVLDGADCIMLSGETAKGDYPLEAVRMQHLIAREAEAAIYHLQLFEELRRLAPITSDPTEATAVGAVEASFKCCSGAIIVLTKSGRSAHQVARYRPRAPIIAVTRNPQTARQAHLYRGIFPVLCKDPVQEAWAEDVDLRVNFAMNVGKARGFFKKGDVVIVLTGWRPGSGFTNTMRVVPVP
inactive: [1] 0.063 | [3] -0.057 | [4] -0.046

PIAS4 (UniProt Q8N2W9)
inactive: [4] 0.129

PTRHD1 (UniProt Q6GMV3)
Sequence of UniProt Q6GMV3 (Q6GMV3 whole entry, looked up): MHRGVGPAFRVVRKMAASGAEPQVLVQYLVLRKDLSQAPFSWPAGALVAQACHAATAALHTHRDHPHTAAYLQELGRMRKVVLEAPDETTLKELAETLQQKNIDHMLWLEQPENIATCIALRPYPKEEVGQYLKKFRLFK
inactive: [1] -0.002 | [2] 0.056 | [3] 0.046 | [4] -0.073 | [5] 0.033

PSMA3 (UniProt G3V4X5)
inactive: [1] -0.073 | [3] 0.147

POLA1 (UniProt P09884)
Sequence of UniProt P09884 (P09884 whole entry, looked up): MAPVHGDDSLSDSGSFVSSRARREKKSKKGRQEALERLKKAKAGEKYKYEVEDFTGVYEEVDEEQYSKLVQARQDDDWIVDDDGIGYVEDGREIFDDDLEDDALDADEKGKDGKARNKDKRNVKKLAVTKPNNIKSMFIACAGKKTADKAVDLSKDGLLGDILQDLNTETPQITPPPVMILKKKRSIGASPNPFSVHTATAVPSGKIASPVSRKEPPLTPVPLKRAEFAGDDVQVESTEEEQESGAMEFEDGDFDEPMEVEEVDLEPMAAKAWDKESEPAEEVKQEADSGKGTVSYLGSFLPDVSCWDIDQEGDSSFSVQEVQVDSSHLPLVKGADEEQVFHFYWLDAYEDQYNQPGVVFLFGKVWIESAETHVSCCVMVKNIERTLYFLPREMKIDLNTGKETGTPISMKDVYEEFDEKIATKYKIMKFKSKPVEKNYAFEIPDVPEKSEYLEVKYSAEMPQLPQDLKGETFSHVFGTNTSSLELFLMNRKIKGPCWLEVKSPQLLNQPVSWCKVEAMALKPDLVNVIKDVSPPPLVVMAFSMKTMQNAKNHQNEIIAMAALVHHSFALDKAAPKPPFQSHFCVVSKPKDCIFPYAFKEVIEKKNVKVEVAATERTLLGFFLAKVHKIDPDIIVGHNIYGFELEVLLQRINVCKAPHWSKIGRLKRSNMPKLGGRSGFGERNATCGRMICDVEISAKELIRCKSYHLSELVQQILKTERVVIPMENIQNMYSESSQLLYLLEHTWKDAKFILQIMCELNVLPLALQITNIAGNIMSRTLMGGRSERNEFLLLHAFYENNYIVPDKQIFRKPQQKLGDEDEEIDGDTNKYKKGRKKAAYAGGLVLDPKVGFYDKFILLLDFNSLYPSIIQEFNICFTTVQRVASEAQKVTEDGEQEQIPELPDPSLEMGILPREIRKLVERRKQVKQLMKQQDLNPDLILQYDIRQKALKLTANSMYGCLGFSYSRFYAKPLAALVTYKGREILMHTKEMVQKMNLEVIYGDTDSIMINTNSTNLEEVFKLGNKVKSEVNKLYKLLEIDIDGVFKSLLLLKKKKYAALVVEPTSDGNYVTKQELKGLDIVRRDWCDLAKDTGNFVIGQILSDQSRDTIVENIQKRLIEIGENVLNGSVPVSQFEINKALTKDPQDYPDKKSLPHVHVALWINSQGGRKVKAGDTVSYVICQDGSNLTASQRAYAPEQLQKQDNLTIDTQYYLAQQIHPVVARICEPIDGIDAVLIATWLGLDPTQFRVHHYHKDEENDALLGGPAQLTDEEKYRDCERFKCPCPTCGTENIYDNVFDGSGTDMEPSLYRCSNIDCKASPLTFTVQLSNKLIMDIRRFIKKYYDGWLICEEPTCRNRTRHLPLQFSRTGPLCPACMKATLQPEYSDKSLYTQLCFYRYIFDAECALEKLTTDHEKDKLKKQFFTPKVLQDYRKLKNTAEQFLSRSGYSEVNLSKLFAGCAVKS
inactive: [1] -0.059 | [2] 0.105 | [3] 0.101 | [4] -0.012 | [5] 0

PRKD3 (UniProt O94806)
inactive: [1] -0.103 | [2] 0.044 | [3] -0.007 | [5] -0.097

PARG (UniProt Q86W56)
inactive: [1] -0.043 | [2] -0.013 | [3] 0.018 | [4] -0.009 | [5] -0.075

PSMC3 (UniProt E9PLG2)
inactive: [1] 0.03 | [3] -0.056 | [4] 0.252

PSD3 (UniProt Q9NYI0)
inactive: [2] 0.045 | [3] 0.052 | [5] -0.028

PPP1R12C (UniProt Q9BZL4)
Sequence of UniProt Q9BZL4 (Q9BZL4 whole entry, looked up): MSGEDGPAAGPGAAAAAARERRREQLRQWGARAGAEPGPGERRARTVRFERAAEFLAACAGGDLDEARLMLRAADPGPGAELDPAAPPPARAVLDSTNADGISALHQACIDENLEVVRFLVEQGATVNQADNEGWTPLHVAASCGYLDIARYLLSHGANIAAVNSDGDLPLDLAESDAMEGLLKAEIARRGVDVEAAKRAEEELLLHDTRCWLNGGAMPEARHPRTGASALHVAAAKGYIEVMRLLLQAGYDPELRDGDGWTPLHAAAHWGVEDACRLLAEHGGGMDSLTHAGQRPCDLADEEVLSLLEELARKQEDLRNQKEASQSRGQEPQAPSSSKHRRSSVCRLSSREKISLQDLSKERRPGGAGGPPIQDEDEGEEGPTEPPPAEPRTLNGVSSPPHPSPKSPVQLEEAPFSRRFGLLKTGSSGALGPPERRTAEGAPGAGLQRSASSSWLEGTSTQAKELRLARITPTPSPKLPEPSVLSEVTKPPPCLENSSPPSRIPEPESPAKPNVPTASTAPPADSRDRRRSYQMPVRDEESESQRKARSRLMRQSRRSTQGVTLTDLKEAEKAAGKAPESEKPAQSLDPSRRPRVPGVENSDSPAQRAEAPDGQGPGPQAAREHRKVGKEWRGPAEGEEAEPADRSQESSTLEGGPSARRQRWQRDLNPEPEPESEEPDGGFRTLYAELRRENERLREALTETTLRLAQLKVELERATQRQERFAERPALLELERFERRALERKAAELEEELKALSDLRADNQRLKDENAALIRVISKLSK
inactive: [1] -0.16 | [3] 0.05 | [4] 0.053

PGM3 isoform 4 (UniProt O95394)
Sequence of UniProt O95394 (O95394 whole entry, looked up): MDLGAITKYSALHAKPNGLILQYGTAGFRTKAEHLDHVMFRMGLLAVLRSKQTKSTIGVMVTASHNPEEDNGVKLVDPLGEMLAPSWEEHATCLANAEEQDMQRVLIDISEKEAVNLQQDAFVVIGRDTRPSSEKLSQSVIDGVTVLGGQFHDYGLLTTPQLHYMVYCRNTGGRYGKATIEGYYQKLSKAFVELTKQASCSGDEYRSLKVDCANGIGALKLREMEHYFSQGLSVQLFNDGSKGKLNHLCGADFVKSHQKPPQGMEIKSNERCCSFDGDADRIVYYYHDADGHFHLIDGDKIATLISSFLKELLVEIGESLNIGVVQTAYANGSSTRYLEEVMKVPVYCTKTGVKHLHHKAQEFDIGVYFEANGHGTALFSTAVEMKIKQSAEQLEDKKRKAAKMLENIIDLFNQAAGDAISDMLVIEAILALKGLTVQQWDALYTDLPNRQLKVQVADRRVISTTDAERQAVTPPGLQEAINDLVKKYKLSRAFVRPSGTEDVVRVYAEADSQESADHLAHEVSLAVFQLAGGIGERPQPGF
inactive: [1] -0.082 | [2] 0.039 | [3] 0.066 | [4] 0.012 | [5] -0.088

PSMB9 (UniProt P28065)
Sequence of UniProt P28065 (P28065 whole entry, looked up): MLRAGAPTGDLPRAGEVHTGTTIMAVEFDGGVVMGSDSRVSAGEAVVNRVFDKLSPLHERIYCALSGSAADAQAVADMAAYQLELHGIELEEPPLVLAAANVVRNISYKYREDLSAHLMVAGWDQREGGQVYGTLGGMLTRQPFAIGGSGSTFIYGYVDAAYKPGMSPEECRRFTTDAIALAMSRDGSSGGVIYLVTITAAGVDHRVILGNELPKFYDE
inactive: [1] 0.182 | [2] 0.138 | [3] 0.179 | [5] -0.203

PCF11 (UniProt O94913)
inactive: [1] -0.319 | [2] -0.02 | [3] 0.068 | [5] 0.006

PSMD8 (UniProt K7ERW6)
inactive: [3] 0.2 | [4] 0.03

POLR2E (UniProt P19388)
inactive: [1] -0.013 | [2] 0.094 | [3] -0.023 | [4] 0.054 | [5] -0.06

POLB (UniProt P06746)
inactive: [2] 0.053 | [4] -0.107 | [5] -0.006

PDE4DIP (UniProt E9PS60)
inactive: [2] 0.013 | [3] -0.209 | [5] -0.069

POGZ (UniProt Q7Z3K3)
inactive: [2] 0.056 | [3] 0.099 | [4] 0.025 | [5] -0.032

PSMC1 (UniProt G3V4X1)
inactive: [2] -0.021 | [5] 0.112

PCBP2 (UniProt F8VZX2)
inactive: [1] -0.1 | [2] -0.107 | [5] 0.019

PRKCE (UniProt Q02156)
Sequence of UniProt Q02156 (Q02156 whole entry, looked up): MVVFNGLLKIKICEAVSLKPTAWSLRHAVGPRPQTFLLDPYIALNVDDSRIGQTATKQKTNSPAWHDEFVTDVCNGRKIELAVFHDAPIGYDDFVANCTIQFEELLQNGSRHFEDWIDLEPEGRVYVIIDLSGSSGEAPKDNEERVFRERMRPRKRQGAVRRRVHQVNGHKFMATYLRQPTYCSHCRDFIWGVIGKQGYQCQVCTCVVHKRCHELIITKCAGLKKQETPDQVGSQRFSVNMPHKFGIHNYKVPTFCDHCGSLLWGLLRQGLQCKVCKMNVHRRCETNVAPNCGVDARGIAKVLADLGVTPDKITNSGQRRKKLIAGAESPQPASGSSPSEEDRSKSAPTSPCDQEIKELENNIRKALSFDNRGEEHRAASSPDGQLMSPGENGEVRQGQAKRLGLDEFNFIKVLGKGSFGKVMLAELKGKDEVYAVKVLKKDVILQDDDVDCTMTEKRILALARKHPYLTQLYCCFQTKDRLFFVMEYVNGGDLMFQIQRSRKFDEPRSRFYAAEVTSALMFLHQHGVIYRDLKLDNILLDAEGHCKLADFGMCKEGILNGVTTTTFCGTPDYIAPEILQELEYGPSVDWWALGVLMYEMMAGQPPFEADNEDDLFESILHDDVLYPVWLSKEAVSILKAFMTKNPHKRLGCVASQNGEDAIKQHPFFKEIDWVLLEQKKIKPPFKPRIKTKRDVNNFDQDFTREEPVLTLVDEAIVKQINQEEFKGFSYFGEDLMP
inactive: [1] -0.065 | [2] 0.033 | [3] 0.071 | [4] 0.018 | [5] 0

PTP4A3 (UniProt O75365)
inactive: [1] 0.037 | [3] 0.391

PELP1 (UniProt Q8IZL8)
inactive: [1] 0 | [2] 0.006 | [3] -0.028 | [4] -0.044 | [5] -0.013

From the supplement of paper PMC10849652
